Results filed as inconclusive are left out. The source made the active and inactive calls. Rule for the calls: active = hit-call score of the fitted dose curve at least 0.9, where 1 is the maximum; inconclusive = response in the unintended direction; inactive = score below 0.9.

Sequence of Estrogen receptor (Homo sapiens) (P03372 whole entry, looked up): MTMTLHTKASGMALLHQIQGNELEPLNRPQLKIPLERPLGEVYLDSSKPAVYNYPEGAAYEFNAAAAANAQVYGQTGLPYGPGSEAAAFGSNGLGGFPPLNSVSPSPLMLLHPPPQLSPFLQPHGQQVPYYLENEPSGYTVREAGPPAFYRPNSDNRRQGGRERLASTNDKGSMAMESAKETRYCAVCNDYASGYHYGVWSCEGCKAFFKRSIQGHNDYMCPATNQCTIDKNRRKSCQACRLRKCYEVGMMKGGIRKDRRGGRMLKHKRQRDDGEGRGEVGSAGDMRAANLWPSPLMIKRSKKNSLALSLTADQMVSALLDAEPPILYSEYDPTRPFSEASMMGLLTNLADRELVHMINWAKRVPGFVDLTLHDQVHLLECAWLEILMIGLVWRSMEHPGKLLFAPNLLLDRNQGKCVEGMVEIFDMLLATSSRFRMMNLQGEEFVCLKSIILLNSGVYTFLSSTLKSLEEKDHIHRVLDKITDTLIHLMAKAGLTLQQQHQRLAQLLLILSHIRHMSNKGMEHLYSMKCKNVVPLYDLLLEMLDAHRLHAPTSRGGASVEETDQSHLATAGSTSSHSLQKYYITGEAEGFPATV

Test system in the first assay: not listed separately
The experiment in a line: CCTE_Deisenroth_AIME_384WELL_CTox_Active: Cytotoxicity Assessment (CTOX) in CCTE's 384-well Estrogen Receptor Transactivation Assay with AIME metabolic competence (metabolism positive), Deisenroth Lab (AID 2284037).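 Note: chemicals first conditioned 2 h by alginate-bound induced rat liver S9 before cells; activity means signal loss indicating cell death.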 The procedure, abridged:
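VM7Luc4E2 breast cells received medium pre-incubated 2 h with chemical over alginate microspheres holding induced male Sprague Dawley rat liver S9; viability read 24 h later by protease-substrate fluorescence. Loss of signal, bidirectional fit, 0.002–200 uM.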
For `O=C(O)C1CCC(C(=O)O)CC1` (stereo not given), the outcome was inactive. For the molecule `C=CCOC(=O)c1ccc(C(=O)OCC=C)c(C(=O)OCC=C)c1`, the outcome was inactive.

Take `O=C(O)c1cc(O)c2ccccc2c1O`: the AC50 was 34.5 µM (active). Consider `CCCCCCOc1ccc(N)cc1`, for which the call was inactive. On to `CCCCCCCCCC[N+](C)(CCCCCCCCCC)CCC[Si](OC)(OC)OC`, for which the concentration at half-maximal activity (AC50) is 49.4 µM (active). On to `Cc1ccc([N+](=O)[O-])cc1N`, for which the call was inactive.

A further assay has as its target Estrogen receptor (Homo sapiens) (UniProt P03372). The experiment in a line: CCTE_Deisenroth_AIME_384WELL_LUC_Inactive: CCTE's 384-well Estrogen Receptor Transactivation Assay without AIME metabolic competence (ERTA luciferase; metabolism negative), Deisenroth Lab (AID 2284038).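 Note: hits raise estrogen receptor luciferase signal so potencies reflect agonists.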 The procedure, abridged: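 Metabolism-negative mode: chemicals (10-point, 0.002–200 uM) held 2 h with alginate-water microspheres, then conditioned medium applied to VM7Luc4E2 cells for 24 h. Luciferase induction referenced to 17beta-estradiol.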
Consider `CCCCNC(=S)NCCCC`, for which the result was inactive.

In the case of `CCCCCCCCC(CO)CCCCCC` (stereo not given), the molecule was classed as inactive. Consider `CCCCNS(=O)(=O)c1ccc(C)cc1`, for which the call was inactive. On the same count and under the same terms, with `O=C(O)C1CCC(C(=O)O)CC1` (stereo not given) the entry was “inactive”; with `O=C(O)c1ccc2c(c1)C(=O)OC2=O`, “inactive”; with `C=CCOC(=O)c1ccc(C(=O)OCC=C)c(C(=O)OCC=C)c1`, “inactive”. On to `O=C(O)CC(C(=O)O)S(=O)(=O)O` (stereo not given), for which the molecule was classed as inactive. Same read-out and setting: with `CCOC(=O)C1=NOC(c2ccccc2)(c2ccccc2)C1` the entry was “inactive”; with `CC(C)=CCCC(C)=CC#N`, “inactive”. The same measure, in the same setting: under `CO[Si](C)(C)OC` stands “inactive”.

For `CC1(C)[C@@H]2CC[C@@]1(C)C(=O)C2`, the call was inactive. Turning to `CCCCCCOc1ccc(N)cc1`, the half-maximal activity concentration (AC50) is 53.9 µM (active).

With `CC(=O)/C=C/C1C(C)=CCCC1(C)C` (stereo not given), the call was inactive.

Regarding `CCC(C)(O)CCCC(C)C` (stereo not given), the molecule was called inactive. Regarding `CC(C)(C)N`, the result was inactive. The same measure, in the same setting: with `COC(=O)c1ccccc1C` the entry was “inactive”; with `CCCCCCCCCCCCCC(=O)OC(C)C`, “inactive”; with `CC(=O)OCc1ccccc1`, “inactive”. On the same count and under the same terms, with `Cc1ccc([N+](=O)[O-])cc1N` the entry was “inactive”.
